Compound activity deposited in PubChem BioAssay by National Center for Advancing Translational Sciences (NCATS).
MCF10A rerep = DNA re-replication induction in MCF 10a cells. Potency, µM (series often up to 46.1 µM), for inactives: at the top dose activity, positive = re-replication, hits mostly activators. 350,000 compounds, 2.9% hits. MCF 10A DNA re-replication, Hoechst nuclear intensity, 48 h; further: potency means the concentration at half of the fitted maximal effect; % of control where 0% means no effect; nearly all actives have a fitted effect of over 50% in size
SW480 rereplic = DNA re-replication induction in SW480 cells; 340,000 compounds, 1.8% hits; AID 624297; Potency, µM (titrated, usually from 46.1 µM), without a hit: top-dose re-replication activation, usual class: activators; SW480 DNA re-replication, Hoechst DNA content imaging, 48 h; further: potency means the concentration at half of the fitted maximal effect; % of control where 0% means no effect; nearly all actives have a fitted effect of over 55% in size
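Per well, 250 cells were exposed to pinned compound for 48 hr. Nuclear DNA was visualised with Hoechst (40 min, 37 C) and total object intensity recorded by fluorescence scanning.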
KB-3-1 tox = kills parental KB-3-1 adenocarcinoma cells; KB-3-1 viability, CellTiter-Glo ATP luminescence, 72 h; Potency, µM (series often up to 46.1 µM), most hits filed as cytotoxic; 400,000 compounds, 1.4% hits; further: potency means the concentration at half of the fitted maximal effect; on the % scale 0 is the no-effect control and ±100 the full control effect; nearly all actives have a fitted effect of over 60% in size
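Multi-concentration cytotoxicity screen in KB-3-1 cells grown in DMEM lacking phenol red with 10% FBS. After 72 h at 37 °C with compound, ATP-dependent luminescence was recorded.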
S-ASM inh = human S-ASM enzyme inhibition; P17405; placental ASM, HMU-PC fluorogenic substrate, 60 min; Potency, µM (highest dose often 57.5 µM), for the others: top-dose activity change, negative = inhibition, usual class: inhibitors; 340,000 compounds, 0.006% hits; further: potency means the concentration at half of the fitted maximal effect
Target sequence (P17405 47-631 limits assumed): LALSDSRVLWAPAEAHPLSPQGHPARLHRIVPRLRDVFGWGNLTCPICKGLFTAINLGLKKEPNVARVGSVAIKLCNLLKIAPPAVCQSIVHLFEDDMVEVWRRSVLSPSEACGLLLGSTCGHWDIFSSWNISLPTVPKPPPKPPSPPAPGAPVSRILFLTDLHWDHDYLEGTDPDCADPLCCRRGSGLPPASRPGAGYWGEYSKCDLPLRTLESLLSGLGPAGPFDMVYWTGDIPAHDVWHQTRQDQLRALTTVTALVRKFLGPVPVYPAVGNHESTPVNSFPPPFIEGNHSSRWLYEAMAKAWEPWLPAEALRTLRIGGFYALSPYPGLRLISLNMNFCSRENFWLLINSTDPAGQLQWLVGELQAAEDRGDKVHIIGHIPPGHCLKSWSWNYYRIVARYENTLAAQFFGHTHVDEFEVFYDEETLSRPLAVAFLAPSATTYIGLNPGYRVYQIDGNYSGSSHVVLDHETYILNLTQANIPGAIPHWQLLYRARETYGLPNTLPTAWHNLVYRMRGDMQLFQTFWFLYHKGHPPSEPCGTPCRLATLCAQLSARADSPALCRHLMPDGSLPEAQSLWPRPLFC
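HMU-PC0 cleavage (9 uM final) by human placental ASM, 60 min at 37 °C following 10 min compound exposure at RT; stopped at pH 10, fluorescence Ex 386/Em 447 nm.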
Giardia killer = Giardia lamblia killing; activity change, % at 7.66 µM, hits read low; 340,000 compounds, 0.15% hits; Giardia lamblia trophozoite viability; in the data active means activity change below about -80%; inconclusive means between about -30% and that limit;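 further: parasites exposed to compound for two days anaerobically before the ATP read; on the % scale 0 is the no-effect control and ±100 the full control effect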
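Each well holds 100 Giardia trophozoites and compound. After two days (48 hrs) at 37 deg C in anaerobic conditions, ATP is quantified by luminescence.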
KB-V1 MDR tox = kills drug-selected multidrug resistant KB-V1 cells | 400,000 compounds, 3.4% hits | Potency, µM (titrated, usually from 46.1 µM), most hits filed as cytotoxic | KB-V1 MDR cells viability, CellTiter-Glo, 72 h; further: potency means the concentration at half of the fitted maximal effect; on the % scale 0 is the no-effect control and ±100 the full control effect; nearly all actives have a fitted effect of over 60% in size
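Compound-treated KB-V1 multidrug-resistant cells, 72 h, 37 degrees C; viability by CellTiter-Glo. Fitted qHTS curves give the values.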
An asterisk follows results filed as active; i = inactive; ? = inconclusive; nt = not tested or not shown; [ ] = another dose, or the depositor's remark. Rows were chosen to be rich in hits. Some 6.9% of all compounds tested hit in one or more screens of this group. Unless noted, the call rests on the fitted dose curve; in most records, active means well fitted curve in the direction sought with a large enough effect; inconclusive means small, poorly fitted or top-dose-only effect, or another doubt; inactive means no such curve, though single readings can be large; an effect the other way counts as inactive or inconclusive.

SMILES	MCF10A rerep	SW480 rereplic	KB-3-1 tox	S-ASM inh	Giardia killer	KB-V1 MDR tox
CCn1c(SCC(=O)c2ccccc2)nnc1-c1cccc(Cl)c1	nt	nt	i	nt	nt	i
CCOCCCn1c(=N)c(C(=O)NCc2cccnc2)cc2c(=O)n3ccccc3nc21	nt	nt	i	nt	nt	i
N#C/C(=C\c1ccc([N+](=O)[O-])cc1)c1ccccn1	11.1%	9.3%	i	-5.1%	2.1	?
CC(C)(C)NC(=O)NC(=O)Cn1ccsc1=N	-1.0%	-7.3%	i	3.6%	6.9	?
COc1cc(Cn2c(-c3nonc3N)nc3ccccc32)ccc1C	3.98µM*	7.08µM*	4.61µM*	-15.3%	-8.7	5.17µM*
CNC(=O)C1CCC(Cn2c(=O)c3sccc3n(CC(=O)Nc3ccc(C)cc3C)c2=O)CC1 (configuration not stated)	nt	nt	i	nt	nt	i
CC(C)(C)NCC(O)COc1ccc(NC(=O)NC2CCCCC2)cc1 (configuration not stated)	7.1%	3.7%	nt	nt	nt	nt
Cc1cc(SCC(=O)N/N=C/c2ccc(O)cc2O)c(C)cc1Br	13.0%	?	?	-11.2%	12.5	10.3µM*
CC1=CC(C)(C)N2C(=O)C3(SCC(=O)N3c3ccc(F)cc3)c3cc(C)cc1c32 (configuration not stated)	8.1%	13.0%	?	-13.7%	7.8	16.4µM*
CCOC(=O)c1c(-c2ccccc2)oc2ccc(O)c(CN3CCN(C)CC3)c12	23.1µM*	15.0%	?	-4.6%	12.2	20.6µM*
Cc1cccc(C)c1NC(=O)CCCSc1nnc(-c2ccc(F)cc2)n1-c1ccccc1	?	1.6%	16.4µM*	1.6%	19.0	2.31µM*
C[C@@H]1CCCCO[C@H](CN(C)C(=O)Nc2ccccc2)[C@@H](C)CN([C@H](C)CO)C(=O)c2cc(NS(=O)(=O)c3cn(C)cn3)ccc2O1	nt	nt	i	nt	nt	i
CC(C)C[C@H](NC(=O)N1c2ccccc2NC(=O)[C@@H]1C(C)C)C(=O)N[C@@H](Cc1ccccc1)C(=O)O	40.9%	-9.6%	i	1.0%	12.2	i
COc1ccc(Nc2nc3ccccc3nc2-n2nc(C)cc2C)cc1	16.4µM*	?	i	-4.0%	-2.5	i
Cc1c2cnn(CC(=O)Nc3cccc(C(F)(F)F)c3)c(=O)c2c(C)n1Cc1ccccc1Cl	nt	nt	i	nt	nt	i
Cc1nc(SCC(=O)NCc2ccco2)c2c3c(sc2n1)CCCC3	?	0.6%	?	-6.5%	1.6	?
Cc1ccc(C)n1-n1cnc2sc3c(c2c1=O)CCC3	-1.2%	?	i	-0.7%	-6.2	i
Cc1ccc(NC(=O)c2ccccc2OCc2c(C)noc2C)cc1S(=O)(=O)N(C)C	-0.6%	0.7%	i	2.5%	-11.1	2.31µM*
CN1C(=O)/C(=C\c2cc(N=Nc3ccccc3)ccc2O)SC1=S	2.91µM*	-0.6%	?	-9.0%	-7.2	?
C=CCC[C@@H](Cc1ccc(F)cc1)C(=O)OC[C@@H]1CCCN1C(=O)[C@@H](CC=C)CC(=O)N[C@@H](CO)Cc1ccccc1	17.7%	9.6%	16.4µM*	-15.8%	14.7	i
CCCCCn1c(NCc2ccccc2OC)nc2ccccc21	nt	nt	i	nt	nt	?
O=C(C1=C[C@@H](c2coc3ccccc3c2=O)C[C@@H](OCc2ccc(CO)cc2)O1)N1CCCCCCC1	1.3µM*	5.0%[9.22 µM]	i	2.2%	-1.0	i
Cc1ccc(Nc2nc(N)nc(CCl)n2)cc1	?	-20.6%	?	0.3%	5.3	?
CCOC(=O)C1CCN(C(=O)Cn2nc(C)n3c(cc4sccc43)c2=O)CC1	nt	nt	i	nt	nt	i
COc1ccc(C[C@@H]2OC3(C=CC(=O)C=C3)O[C@H]2Cc2ccc(OC)cc2)cc1	0.731µM*	0.92µM*	2.31µM*	-6.0%	-25.9	?
SMILES	MCF10A rerep	SW480 rereplic	KB-3-1 tox	S-ASM inh	Giardia killer	KB-V1 MDR tox
O=C(Nc1ccccc1F)c1ccc2c(Cl)c3c(nc2c1)CCC3	nt	nt	?	nt	nt	i
CCOc1ccc(NC(=O)c2cc(S(=O)(=O)N3CCC(C)CC3)cn2C)cc1	nt	nt	i	nt	nt	i
CCCCOC(=O)c1cc(-c2ccc(/C=N/n3cnnc3)o2)ccc1Cl	-2.9%	2.1%	i	-7.2%	-6.3	18.4µM*
CN(CCc1ccccc1)C(C(=O)Nc1ccc2c(c1)OCCO2)c1ccnc2ccccc12 (configuration not stated)	nt	nt	?	nt	nt	23.1µM*
COc1cccc(N2CCN(C(=O)c3cc(C)oc3C)CC2)c1	?	?	23.1µM*	5.9%	-5.6	14.6µM*
COC(=O)Cn1c(C)nc([N+](=O)[O-])c1Br	0.0%	-14.5%	i	3.2%	-0.4	i
N=C1SCC(=O)N1c1ncc(Cc2cccc(Cl)c2)s1	11.6µM*	?	i	-2.3%	17.3	?
Cc1cc(C)c2c(NC(=O)CCl)nn(C)c2n1	25.8%	?	i	7.6%	24.6	i
Cc1cccc(OCCN2CSC(=S)N(C)C2)c1	5.8µM*	?	8.2µM*	-1.1%	-7.9	10.3µM*
CCOC(=O)c1sc(N/N=C/c2ccccc2)nc1C	?	?	i	47.7%	-16.5	i
C=CC(=O)N1C/C(=C/c2ccc(Cl)cc2)C(=O)/C(=C\c2ccc(Cl)cc2)C1	?	1.46µM*	?	-10.6%	-12.1	i
O=C1C=CC2(C=C1)O[C@H](Cc1ccccc1)[C@@H](Cc1ccccc1)O2	?	0.92µM*	?	-2.7%	-5.3	16.4µM*
CC(C)CCNC(=O)CCCOc1cc(=O)n(C)c2ccccc12	?	-5.7%	i	-1.4%	-11.7	13µM*
CN1CCN(CCCNC(=O)c2ccc(/C=C3/Sc4ccccc4N(Cc4cccc(Cl)c4)C3=O)cc2)CC1	?	?	i	4.9%	-12.9	?
COc1ccccc1N1CCN(c2ccc([N+](=O)[O-])cc2Cl)CC1	7.31µM*	18.4µM*	16.4µM*	-6.7%	15.3	5.8µM*
CC1=NNC(=O)/C1=C\c1cn(-c2ccccc2)nc1-c1cccs1	2.59µM*	4.11µM*	i	-2.9%	1.0	i
COc1ccccc1OCCN1CSC(=S)N(C)C1	7.31µM*	2.59µM*	5.17µM*	2.0%	9.2	?
CCN1c2ccccc2-c2nc(SCC(=O)NCc3ccc(C)cc3)ncc2S1(=O)=O	nt	nt	i	nt	nt	i
CCN(CC)c1ccc(/C=N/NC(=O)c2ccc3nc[nH]c3c2)c(O)c1	26.3%	20.6µM*	?	306.3%	-5.3	i
CCOC(=O)c1cc(-c2ccc(C)cc2)n(CCC(=O)N2CCN(c3ccccn3)CC2)c1C	?	4.3%	?	-17.6%	-12.5	1.16µM*
